What all share (experiment): RNA Bind-n-Seq (nitrocellulose filter binding and sequencing); miR-122 guide loaded in AGO2; 60 min incubation; 30 mM Tris pH 8.0, 100 mM potassium acetate, 2 mM magnesium acetate, 0.5 mM TCEP, 0.005% NP-40, 0.01 mg/ml yeast tRNA; 3 nM AGO2-miR-122, 100 nM RNA library; 60; high values mean tight binding
Common to all, as to details: protein: recombinant; tags: His6 (N-terminal, pFastBac HTA)

Assay [1] concerns the target AGO2 WT (phosphosite mutant background) (Homo sapiens, UniProt Q9UKV8 1-859, S387D;S824A;S828D;S831D;S834A). An outline of the steps: (§1)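 Fold enrichment is each target's read fraction divided by its read fraction in the input library. Sf9 insect cells expressed His-tagged AGO2 from baculovirus; the protein was loaded with a synthetic guide RNA and purified by Ni-NTA and a biotinylated capture oligo. The bound RNA was extracted, reverse-transcribed, barcode-amplified and sequenced on Illumina.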

Another assay deals with AGO2 L192P (Homo sapiens, UniProt Q9UKV8 1-859, L192P;S387D;S824A;S828D;S831D;S834A). In a few lines:
as §1

The target of another assay is AGO2 A367P (Homo sapiens, UniProt Q9UKV8 1-859, A367P;S387D;S824A;S828D;S831D;S834A). In a few lines: as §1
A further assay has as its target AGO2 T357M (Homo sapiens, UniProt Q9UKV8 1-859, T357M;S387D;S824A;S828D;S831D;S834A). In a few lines: as §1
A further assay has as its target AGO2 F182del (Homo sapiens, UniProt Q9UKV8 1-859, S387D;S824A;S828D;S831D;S834A;del182-182). In a few lines:
as §1

The record followed here is article PMC12529666, “Dysregulation of AGO2-miRNA dynamics underlies the AGO2-associated Lessel–Kreienkamp syndrome”.

AGO2 F182del, sequence (Q9UKV8 other isoform, or with tags, fused parts or gaps S387D;S824A;S828D;S831D;S834A;del182-182): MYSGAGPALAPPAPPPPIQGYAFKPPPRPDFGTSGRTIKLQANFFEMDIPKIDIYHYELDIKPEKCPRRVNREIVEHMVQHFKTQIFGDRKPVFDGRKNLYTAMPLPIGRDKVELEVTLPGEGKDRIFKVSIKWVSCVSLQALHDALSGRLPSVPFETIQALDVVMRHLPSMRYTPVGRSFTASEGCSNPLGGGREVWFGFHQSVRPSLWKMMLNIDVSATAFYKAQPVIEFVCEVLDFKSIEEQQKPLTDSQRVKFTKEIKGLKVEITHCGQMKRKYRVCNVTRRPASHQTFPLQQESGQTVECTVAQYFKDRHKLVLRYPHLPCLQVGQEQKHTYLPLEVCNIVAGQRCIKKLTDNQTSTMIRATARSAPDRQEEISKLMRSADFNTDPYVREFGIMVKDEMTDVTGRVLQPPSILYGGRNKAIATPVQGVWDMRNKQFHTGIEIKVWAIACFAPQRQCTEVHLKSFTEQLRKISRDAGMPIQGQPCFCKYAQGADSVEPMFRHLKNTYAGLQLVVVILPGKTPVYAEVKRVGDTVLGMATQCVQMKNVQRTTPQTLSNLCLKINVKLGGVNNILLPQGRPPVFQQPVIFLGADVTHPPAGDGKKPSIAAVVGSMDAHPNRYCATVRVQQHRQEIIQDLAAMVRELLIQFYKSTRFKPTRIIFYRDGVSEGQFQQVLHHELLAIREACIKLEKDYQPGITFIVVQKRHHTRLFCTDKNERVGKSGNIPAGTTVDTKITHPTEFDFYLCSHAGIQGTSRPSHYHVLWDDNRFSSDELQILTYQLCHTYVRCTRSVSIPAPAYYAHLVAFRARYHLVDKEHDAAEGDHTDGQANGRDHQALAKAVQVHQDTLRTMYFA
AGO2 A367P, sequence (Q9UKV8 whole entry A367P/S387D/S824A/S828D/S831D/S834A): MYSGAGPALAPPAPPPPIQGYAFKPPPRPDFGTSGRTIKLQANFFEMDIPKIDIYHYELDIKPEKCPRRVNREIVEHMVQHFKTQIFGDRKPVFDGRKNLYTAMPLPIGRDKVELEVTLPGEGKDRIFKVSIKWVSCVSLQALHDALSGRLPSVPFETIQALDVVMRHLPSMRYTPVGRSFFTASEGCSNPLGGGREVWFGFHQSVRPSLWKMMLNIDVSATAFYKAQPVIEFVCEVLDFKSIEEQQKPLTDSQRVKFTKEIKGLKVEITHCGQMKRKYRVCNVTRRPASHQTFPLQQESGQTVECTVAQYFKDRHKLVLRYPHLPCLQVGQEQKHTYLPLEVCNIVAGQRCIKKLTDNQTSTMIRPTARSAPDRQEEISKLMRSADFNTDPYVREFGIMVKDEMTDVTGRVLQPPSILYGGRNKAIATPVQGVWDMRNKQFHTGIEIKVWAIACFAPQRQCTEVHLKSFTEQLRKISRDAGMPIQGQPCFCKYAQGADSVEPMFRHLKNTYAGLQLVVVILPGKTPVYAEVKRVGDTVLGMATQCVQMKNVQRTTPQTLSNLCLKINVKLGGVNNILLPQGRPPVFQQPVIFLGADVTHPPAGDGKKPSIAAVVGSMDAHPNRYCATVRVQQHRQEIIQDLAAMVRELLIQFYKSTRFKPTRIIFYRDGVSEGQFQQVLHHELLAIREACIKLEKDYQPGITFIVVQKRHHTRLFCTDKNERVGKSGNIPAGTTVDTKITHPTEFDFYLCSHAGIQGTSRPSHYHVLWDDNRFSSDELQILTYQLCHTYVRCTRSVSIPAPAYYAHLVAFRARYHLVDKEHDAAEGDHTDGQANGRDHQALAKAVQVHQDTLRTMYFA
AGO2 T357M, sequence (Q9UKV8 whole entry T357M/S387D/S824A/S828D/S831D/S834A): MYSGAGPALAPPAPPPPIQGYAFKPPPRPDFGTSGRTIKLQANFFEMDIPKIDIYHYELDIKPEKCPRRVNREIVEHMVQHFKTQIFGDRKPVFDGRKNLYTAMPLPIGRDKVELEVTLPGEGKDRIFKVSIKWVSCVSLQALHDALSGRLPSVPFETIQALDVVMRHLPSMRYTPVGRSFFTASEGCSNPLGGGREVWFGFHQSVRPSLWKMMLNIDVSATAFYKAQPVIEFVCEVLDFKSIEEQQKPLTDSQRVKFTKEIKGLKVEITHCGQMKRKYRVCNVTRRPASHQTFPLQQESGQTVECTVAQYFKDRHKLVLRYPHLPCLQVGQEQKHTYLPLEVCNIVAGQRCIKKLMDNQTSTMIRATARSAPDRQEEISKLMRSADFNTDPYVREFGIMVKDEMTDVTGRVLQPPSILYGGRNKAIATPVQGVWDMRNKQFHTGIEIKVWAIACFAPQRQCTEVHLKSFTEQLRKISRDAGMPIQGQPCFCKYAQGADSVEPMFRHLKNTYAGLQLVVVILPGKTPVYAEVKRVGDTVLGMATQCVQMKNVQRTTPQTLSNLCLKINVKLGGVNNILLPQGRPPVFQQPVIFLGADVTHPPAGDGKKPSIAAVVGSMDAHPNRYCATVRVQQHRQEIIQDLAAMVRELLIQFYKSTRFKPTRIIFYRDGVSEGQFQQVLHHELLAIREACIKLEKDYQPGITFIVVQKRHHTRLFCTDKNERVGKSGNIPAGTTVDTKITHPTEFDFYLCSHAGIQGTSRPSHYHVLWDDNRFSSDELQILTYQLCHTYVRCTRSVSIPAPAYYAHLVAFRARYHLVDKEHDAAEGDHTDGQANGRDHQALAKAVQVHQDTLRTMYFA
AGO2 L192P, sequence (Q9UKV8 whole entry L192P/S387D/S824A/S828D/S831D/S834A): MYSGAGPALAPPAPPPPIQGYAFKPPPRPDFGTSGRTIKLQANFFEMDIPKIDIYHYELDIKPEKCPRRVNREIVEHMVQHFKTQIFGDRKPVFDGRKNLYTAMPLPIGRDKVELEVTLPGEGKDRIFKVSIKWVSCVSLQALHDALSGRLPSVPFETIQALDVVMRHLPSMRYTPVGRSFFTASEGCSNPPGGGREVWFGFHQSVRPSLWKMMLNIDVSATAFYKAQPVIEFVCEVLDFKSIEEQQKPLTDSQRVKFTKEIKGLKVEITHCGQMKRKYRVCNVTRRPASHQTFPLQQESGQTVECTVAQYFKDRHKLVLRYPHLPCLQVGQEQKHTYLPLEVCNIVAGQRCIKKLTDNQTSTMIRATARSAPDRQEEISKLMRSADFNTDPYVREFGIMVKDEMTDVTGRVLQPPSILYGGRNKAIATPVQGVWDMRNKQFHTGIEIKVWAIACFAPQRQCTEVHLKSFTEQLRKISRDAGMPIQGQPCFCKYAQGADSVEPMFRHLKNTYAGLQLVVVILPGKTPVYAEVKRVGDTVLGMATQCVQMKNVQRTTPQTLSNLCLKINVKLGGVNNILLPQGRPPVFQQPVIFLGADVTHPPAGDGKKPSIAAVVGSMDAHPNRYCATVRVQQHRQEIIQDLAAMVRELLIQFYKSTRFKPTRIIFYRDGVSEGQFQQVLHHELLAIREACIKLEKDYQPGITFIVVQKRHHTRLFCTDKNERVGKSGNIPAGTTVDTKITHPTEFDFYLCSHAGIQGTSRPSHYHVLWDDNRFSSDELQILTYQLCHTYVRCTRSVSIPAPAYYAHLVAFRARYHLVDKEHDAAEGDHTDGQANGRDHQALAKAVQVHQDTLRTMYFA
AGO2 WT (phosphosite mutant background), sequence (Q9UKV8 whole entry S387D/S824A/S828D/S831D/S834A): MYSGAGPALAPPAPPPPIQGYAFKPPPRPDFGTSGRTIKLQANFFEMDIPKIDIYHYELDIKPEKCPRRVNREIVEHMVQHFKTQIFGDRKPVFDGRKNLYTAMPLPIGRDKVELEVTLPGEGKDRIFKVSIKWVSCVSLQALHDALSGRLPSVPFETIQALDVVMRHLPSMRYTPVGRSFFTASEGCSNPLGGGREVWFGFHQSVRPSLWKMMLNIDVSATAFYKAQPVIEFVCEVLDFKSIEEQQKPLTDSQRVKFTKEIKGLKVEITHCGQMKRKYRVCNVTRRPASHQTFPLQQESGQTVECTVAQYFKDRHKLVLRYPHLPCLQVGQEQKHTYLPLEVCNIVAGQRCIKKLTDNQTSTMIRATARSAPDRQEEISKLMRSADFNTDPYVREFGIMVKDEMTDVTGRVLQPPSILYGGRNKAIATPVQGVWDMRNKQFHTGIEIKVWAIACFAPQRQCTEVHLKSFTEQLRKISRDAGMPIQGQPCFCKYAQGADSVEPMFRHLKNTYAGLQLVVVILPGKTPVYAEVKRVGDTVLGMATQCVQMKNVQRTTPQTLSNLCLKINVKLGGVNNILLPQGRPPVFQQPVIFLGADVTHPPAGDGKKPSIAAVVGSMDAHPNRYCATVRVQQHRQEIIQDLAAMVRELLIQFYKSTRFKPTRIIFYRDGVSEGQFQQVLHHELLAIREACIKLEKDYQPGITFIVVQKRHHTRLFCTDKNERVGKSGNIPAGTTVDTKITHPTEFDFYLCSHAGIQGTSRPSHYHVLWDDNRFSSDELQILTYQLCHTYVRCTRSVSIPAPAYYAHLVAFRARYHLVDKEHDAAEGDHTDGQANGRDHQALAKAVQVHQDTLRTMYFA

B1: ACGCCCCA (ssRNA)
RNA 1: GAGUUCUACAGUCCGACGAUCCCAACACGCCCCACACCUGGAAUUCUCGGGUGCCAA
RNA 2: UGGAGUGUGACAAUGGUGUUUG
DNA 1: GATCGTCGGACTGTAGAACTC
DNA 2: TTGGCACCCGAGAATTCCA
modifications: constant regions annealed to DNA blockers; guide miR-122 5' phosphate
With B1, the binding signal in assay [1] is 0.123 fold enrichment over input; with AGO2 L192P it was 0.538 fold enrichment over input; with AGO2 A367P, 0.215 fold enrichment over input; in the assay with AGO2 T357M it was 0.719 fold enrichment over input; with AGO2 F182del it was 0.236 fold enrichment over input.

B2: GCGCCTTA (ssRNA)
RNA 1: GAGUUCUACAGUCCGACGAUCCCAACGCGCCUUACACCUGGAAUUCUCGGGUGCCAA
RNA 2: UGGAGUGUGACAAUGGUGUUUG
DNA 1: GATCGTCGGACTGTAGAACTC
DNA 2: TTGGCACCCGAGAATTCCA
modifications: constant regions annealed to DNA blockers; guide miR-122 5' phosphate
In the case of B2, the binding signal was 0.125 fold enrichment over input in assay [1], 0.5 fold enrichment over input with AGO2 L192P, 0.194 fold enrichment over input with AGO2 A367P and 0.763 fold enrichment over input in the assay with AGO2 T357M.

B3: GCGCCTCA (ssRNA)
RNA 1: GAGUUCUACAGUCCGACGAUCCCAACGCGCCUCACACCUGGAAUUCUCGGGUGCCAA
RNA 2: UGGAGUGUGACAAUGGUGUUUG
DNA 1: GATCGTCGGACTGTAGAACTC
DNA 2: TTGGCACCCGAGAATTCCA
modifications: constant regions annealed to DNA blockers; guide miR-122 5' phosphate
In the case of B3, the binding signal in assay [1] is 0.131 fold enrichment over input; in the assay with AGO2 L192P, 0.523 fold enrichment over input; with AGO2 A367P it was 0.233 fold enrichment over input; with AGO2 T357M, 0.741 fold enrichment over input; in the assay with AGO2 F182del, 0.304 fold enrichment over input.

B4: GCGTCCCA (ssRNA)
RNA 1: GAGUUCUACAGUCCGACGAUCCCAACGCGUCCCACACCUGGAAUUCUCGGGUGCCAA
RNA 2: UGGAGUGUGACAAUGGUGUUUG
DNA 1: GATCGTCGGACTGTAGAACTC
DNA 2: TTGGCACCCGAGAATTCCA
modifications: constant regions annealed to DNA blockers; guide miR-122 5' phosphate
As for B4, the binding signal is 0.126 fold enrichment over input in assay [1]; 0.51 fold enrichment over input in the assay with AGO2 L192P; 0.215 fold enrichment over input in the assay with AGO2 A367P; 0.751 fold enrichment over input with AGO2 T357M; 0.169 fold enrichment over input in the assay with AGO2 F182del.

B5: GTACCTCA (ssRNA)
RNA 1: GAGUUCUACAGUCCGACGAUCCCAACGUACCUCACACCUGGAAUUCUCGGGUGCCAA
RNA 2: UGGAGUGUGACAAUGGUGUUUG
DNA 1: GATCGTCGGACTGTAGAACTC
DNA 2: TTGGCACCCGAGAATTCCA
modifications: constant regions annealed to DNA blockers; guide miR-122 5' phosphate
As to B5, the binding signal was 0.149 fold enrichment over input in assay [1]; 0.573 fold enrichment over input with AGO2 L192P; 0.44 fold enrichment over input with AGO2 A367P; 0.601 fold enrichment over input with AGO2 T357M; 1.57 fold enrichment over input in the assay with AGO2 F182del.

B6: GCACCTTA (ssRNA)
RNA 1: GAGUUCUACAGUCCGACGAUCCCAACGCACCUUACACCUGGAAUUCUCGGGUGCCAA
RNA 2: UGGAGUGUGACAAUGGUGUUUG
DNA 1: GATCGTCGGACTGTAGAACTC
DNA 2: TTGGCACCCGAGAATTCCA
modifications: constant regions annealed to DNA blockers; guide miR-122 5' phosphate
For the molecule B6, the binding signal was 0.132 fold enrichment over input in assay [1]; 0.59 fold enrichment over input with AGO2 L192P; 0.307 fold enrichment over input with AGO2 A367P; 0.657 fold enrichment over input with AGO2 T357M; 0.717 fold enrichment over input in the assay with AGO2 F182del.

B7: ACGTCCCA (ssRNA)
RNA 1: GAGUUCUACAGUCCGACGAUCCCAACACGUCCCACACCUGGAAUUCUCGGGUGCCAA
RNA 2: UGGAGUGUGACAAUGGUGUUUG
DNA 1: GATCGTCGGACTGTAGAACTC
DNA 2: TTGGCACCCGAGAATTCCA
modifications: constant regions annealed to DNA blockers; guide miR-122 5' phosphate
Take B7: the binding signal was 0.127 fold enrichment over input in assay [1]; 0.569 fold enrichment over input in the assay with AGO2 L192P; 0.255 fold enrichment over input in the assay with AGO2 A367P; 0.637 fold enrichment over input with AGO2 T357M; 0.446 fold enrichment over input with AGO2 F182del.

B8: GTGTCCCA (ssRNA)
RNA 1: GAGUUCUACAGUCCGACGAUCCCAACGUGUCCCACACCUGGAAUUCUCGGGUGCCAA
RNA 2: UGGAGUGUGACAAUGGUGUUUG
DNA 1: GATCGTCGGACTGTAGAACTC
DNA 2: TTGGCACCCGAGAATTCCA
modifications: constant regions annealed to DNA blockers; guide miR-122 5' phosphate
As for B8, the binding signal is 0.125 fold enrichment over input in assay [1]; 0.479 fold enrichment over input in the assay with AGO2 L192P; 0.249 fold enrichment over input with AGO2 A367P; 0.602 fold enrichment over input with AGO2 T357M; 0.268 fold enrichment over input with AGO2 F182del.

B9: GTGCTTCG (ssRNA)
RNA 1: GAGUUCUACAGUCCGACGAUCCCAACGUGCUUCGCACCUGGAAUUCUCGGGUGCCAA
RNA 2: UGGAGUGUGACAAUGGUGUUUG
DNA 1: GATCGTCGGACTGTAGAACTC
DNA 2: TTGGCACCCGAGAATTCCA
modifications: constant regions annealed to DNA blockers; guide miR-122 5' phosphate
For the molecule B9, the binding signal is 0.127 fold enrichment over input in assay [1], 0.455 fold enrichment over input with AGO2 L192P, 0.192 fold enrichment over input with AGO2 A367P and 0.624 fold enrichment over input in the assay with AGO2 T357M.

B10: GTGCCTTA (ssRNA)
RNA 1: GAGUUCUACAGUCCGACGAUCCCAACGUGCCUUACACCUGGAAUUCUCGGGUGCCAA
RNA 2: UGGAGUGUGACAAUGGUGUUUG
DNA 1: GATCGTCGGACTGTAGAACTC
DNA 2: TTGGCACCCGAGAATTCCA
modifications: constant regions annealed to DNA blockers; guide miR-122 5' phosphate
For B10, the binding signal in assay [1] was 0.126 fold enrichment over input; with AGO2 L192P, 0.555 fold enrichment over input; in the assay with AGO2 A367P, 0.217 fold enrichment over input; with AGO2 T357M it was 0.801 fold enrichment over input.
